High-throughput results as filed in PubChem.
CYP2C9 inhib = inhibitors of human CYP2C9. inhibition, % at 5 µM. P11712. AID 777. hit rate 20% among 96,000. CYP2C9 Supersomes, luciferin-H conversion, luminescence;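 active = blocking of liver enzyme CYP2C9 beyond about 50% at 5 µM, limit read from the data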
Target sequence (P11712 whole entry, looked up): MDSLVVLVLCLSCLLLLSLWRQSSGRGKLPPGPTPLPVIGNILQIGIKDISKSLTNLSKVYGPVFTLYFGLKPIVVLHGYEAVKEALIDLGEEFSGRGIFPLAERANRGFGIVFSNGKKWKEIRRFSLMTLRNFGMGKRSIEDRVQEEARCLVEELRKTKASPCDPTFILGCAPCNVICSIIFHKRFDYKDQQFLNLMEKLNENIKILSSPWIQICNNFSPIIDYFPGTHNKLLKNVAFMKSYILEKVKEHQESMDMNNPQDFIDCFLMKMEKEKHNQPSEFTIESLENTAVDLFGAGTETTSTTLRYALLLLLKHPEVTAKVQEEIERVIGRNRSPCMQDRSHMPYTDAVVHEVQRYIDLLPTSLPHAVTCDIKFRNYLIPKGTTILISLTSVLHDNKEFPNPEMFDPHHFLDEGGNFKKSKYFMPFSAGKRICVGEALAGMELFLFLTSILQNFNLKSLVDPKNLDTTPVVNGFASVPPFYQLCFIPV
CYP2C19 activ = activators of human cytochrome P450 2C19. P33261. recombinant CYP2C19, luciferin-H EGE luminescence; active compounds read high; 0 = fully inhibited enzyme, 1 = untreated enzyme. activation factor at 5 µM. 96,000 tested, under 10 active. AID 1025;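 active = activation factor of at least 2 at 5 µM in the primary screen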
Cav3 T inh = inhibitors of human Cav3.2 T-type calcium channel | Cav3.2-expressing cells, Fluo-4 calcium fluorescence FDSS; active compounds read low | B-score at 10 µM | AID 449739 | O95180 | hit rate 4% among 100,000;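 active = single-dose well whose peak fluorescence ratio is a statistical outlier from its plate by either plate-standardised score or position-corrected B-score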
CYP2C19 inh = human CYP2C19 inhibition. inhibition, % at 5 µM. hit rate 21% among 96,000. AID 778. CYP2C19 Supersomes, luciferin-H EGE luminescence, 30 min;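 active = CYP2C19 inhibition above a set limit at 5 µM in the primary screen, cut at about 50% in these data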
CYP2C9 activ = activators of human CYP2C9; P11712; recombinant CYP2C9, luciferin-H conversion, luminescence; active compounds read high; factor 1 = untreated enzyme, 0 = blocked; hit rate 1.4% among 96,000; activation factor at 5 µM; AID 1024;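 active = activation factor of 2 or more for CYP2C9 at a 5 µM dose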
Large screens that a line does not name were inactive. Compounds with a hit are over-represented: about 27% of the library has one in this group of screens.

O=S(=O)(c1ccc(Oc2ccccc2)cc1)N1CCOCC1	CYP2C9 inhib 57
O=C(O)C1=C[C@@H](c2ccc3c(c2)OCO3)C[C@@H](OCCCCO)O1	none (no result: CYP2C9 inhib, CYP2C19 activ, CYP2C19 inh, CYP2C9 activ)
Cc1ccc(N2C(=O)CC(n3ccnc3)C2=O)cc1C (stereo unspecified)	CYP2C19 inh 58
O=C(Nc1ccccc1)C1=C[C@@H](c2coc3ccccc3c2=O)C[C@@H](OCCCCO)O1	none (no result: CYP2C9 inhib, CYP2C19 activ, CYP2C19 inh, CYP2C9 activ)
Cc1ccc(OCC(=O)N2CCN(C(=O)Cc3ccccc3)CC2)cc1	none
Cc1ccc(C2CC(c3ccccc3)n3ncnc3N2)cc1 (stereo unspecified)	CYP2C9 inhib 65, CYP2C19 inh 98
O=C(Oc1ccc(F)cc1C(=O)/C=C/c1cccs1)c1cccc([N+](=O)[O-])c1	none
Cc1ccc(NC(=O)NC2CCCN2S(=O)(=O)c2ccc(Cl)cc2)cc1 (stereo unspecified)	CYP2C9 inhib 87, CYP2C19 inh 73
CCOC(=O)C1=C(C)NC(=O)NC1c1ccc(OCCO)c(OC)c1 (stereo unspecified)	none
Cc1ccc(C2=NC(C)(C)N=C2SCC(=O)Nc2ccc(Cl)cc2)cc1	Cav3 T inh -4.7
Cc1ccc(/C=C/c2ccc(=O)n(Cc3ccc(Cl)cc3Cl)n2)cc1	none (no result: Cav3 T inh)
O=C(NC1CC2CCC(C1)N2C(=O)NCc1ccccc1)C1CC1 (stereo unspecified)	none
COc1ccc(C)cc1-n1c(N)c(C#N)c(C#N)c1-c1ccc(OC)c(OC)c1OC	CYP2C9 inhib 50.5
COCCNC(=O)c1c(N)n(CCCn2ccnc2)c2nc3ccccc3nc12	CYP2C9 inhib 89.2, CYP2C19 inh 68.8
COc1cc(C2SCC(=O)N2CCCN(C)C)cc(OC)c1OC (stereo unspecified)	none
COc1ccc(CNC(=O)c2cccc(N(C)C)c2)cc1	none
CC1=CCC2C(=O)N(c3nc(C)cc(C)n3)C(=O)C2C1 (stereo unspecified)	none
COc1ccc(CNC(=O)CSc2ncn[nH]2)cc1	CYP2C19 inh 65
CCCOC(=O)C1=C(C)NC2=C(C(=O)CCC2)C1c1cccc(OC)c1OC (stereo unspecified)	CYP2C19 inh 77.8
Cc1ccc(-n2c(SCc3cc(=O)n4ccsc4n3)nnc2-c2cccnc2)c(C)c1	none (no result: Cav3 T inh)
C=CCn1c(SCC(=O)Nc2ccccc2C)nnc1-c1ccncc1	CYP2C19 inh 74.4
Cc1ccnc2nc(C(=O)Nc3ccc(N4CCOCC4)cc3)nn12	CYP2C19 inh 54.2
COc1ccc(Br)c(/C=N/NC(=O)COc2ccc(-c3ccccc3)cc2)c1	none
Cn1cccc1Cc1nnc(SCC(=O)NC2CCCC2)n1-c1ccc(F)cc1	none
C=CCn1c(=O)c2c3c(sc2n2c(Nc4ccc(OC)cc4)nnc12)CCCC3	CYP2C9 inhib 79
CCO[C@H]1OC(C(N)=O)=C[C@@H](c2csc3ccccc23)[C@@H]1CCCO	none (no result: CYP2C9 inhib, CYP2C19 activ, CYP2C19 inh, CYP2C9 activ)
Cc1nc2ccccc2n1CCc1nc2c3ccccc3nc(SCC#N)n2n1	none (no result: Cav3 T inh)
COc1cc(Cl)c(C)cc1NC(=O)CCCN1C(=O)CCC1=O	none
COCCCn1c(SCC(=O)N2CCc3ccccc32)nnc1-c1ccoc1C	none (no result: CYP2C9 inhib, CYP2C19 activ, CYP2C19 inh, CYP2C9 activ)
Cn1c(SCC(=O)N(Cc2ccccc2)C(C)(C)C)nc2ccccc21	CYP2C19 inh 50
CCN(CC)C(=O)c1sc(NC(=O)c2cc(-c3ccc(C)s3)nc3ccccc23)c(C(=O)OC)c1C	CYP2C9 inhib 51
CN(Cc1ccccc1)S(=O)(=O)c1ccc(C(=O)Nc2nnc(C3CC3)o2)cc1	CYP2C9 inhib 85.3
COC(=O)COn1c(-n2nc(C)cc2C)nc2ccccc2c1=O	none
COc1ccc(CC(=O)NCC2(c3ccc(OC)c(OC)c3)CCOCC2)cc1	none
CCCCCCc1cc2cc(S(=O)(=O)c3ccc(Cl)cc3)c(=O)oc2cc1O	none (no result: CYP2C9 inhib, CYP2C19 activ, CYP2C19 inh, CYP2C9 activ)
CN(CC(=O)NCc1ccc(Cl)cc1)S(=O)(=O)c1cccc2nsnc12	CYP2C19 inh 82
CCOc1ccc(-c2cc(CCCC(=O)NCCc3ccccc3)no2)cc1	CYP2C9 inhib 50
COc1ccc(CCNC(=O)c2nnn(-c3ccc4c(c3)OCCO4)c2N)cc1OC	none
Cc1ccc2c(c1)NC(=O)C(CC(=O)NC1CCCCC1C)O2 (stereo unspecified)	none
CCOc1cccc2cc(C(=O)N3CCc4ccccc4C3)c(=O)oc12	CYP2C19 inh 68.5, CYP2C9 activ 2.5
Cc1cc(C)nc(Sc2ncnc3sc4c(c23)CCC4)n1	none (no result: CYP2C9 inhib, CYP2C19 activ, CYP2C19 inh, CYP2C9 activ)
CCOc1ccccc1NC(=O)C1=C(C)NC(=O)NC1c1cccc(OC)c1OC (stereo unspecified)	none
Cc1ccc(-n2c(CCc3ccccc3)nnc2SCC(=O)NCc2ccccc2)cc1C	CYP2C19 inh 67
